Test results published in PubChem BioAssay.
Calls of active or inactive are those of the source.

What was measured:
Albumin (Bos taurus) = Albumin (Bos taurus) (UniProt P02769); assay: bovine serum albumin binders on microarray, profiling panel, artefact control for SMM control protein annotation, biochemical, small-molecule microarray, Alexa647 label, 635/667 nm fluorescence (AID 1118); conditions: BSA-A647 binding, fluorescence 635 nm, higher = more signal;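 note: score merges 667 nm emission intensity and signal-to-noise per printed compound spot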
[1] = small-molecule microarray binders of probe aXIP, primary screen, biochemical, NeuroSMM set, 635/667 nm fluorescence (AID 1119); conditions: higher = more signal, called active from +8 up or from −8 down;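 note: probe is the protein aXip251-270 applied at 1 µg/mL to compound-printed slides; binding of probe to printed compounds measured as 667 nm fluorescence plus signal to noise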
[2] = small-molecule binders of probe aNOTCH3, primary screen, biochemical, small-molecule microarray, 635/667 nm fluorescence (AID 1120); conditions: higher = more signal;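 note: probe is a biotin-tagged antibody raised against NOTCH3 rather than NOTCH3 protein; score merges spot fluorescence near 667 nm with spot signal to noise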
[3] = small-molecule binders of probe aNOTCH2, primary screen, biochemical, small-molecule microarray, 635/667 nm fluorescence (AID 1121); conditions: higher = more signal;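 note: score merges feature fluorescence read at 667 nm with its signal to noise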
[4] = target: Carbonic anhydrase 2 (Homo sapiens) (UniProt P00918); assay: CAII small-molecule binders, profiling panel, biochemical, small-molecule microarray, Alexa647-labelled CAII (AID 1122); conditions: CAII-A647 binding fluorescence, higher = more signal
[5] = COS7 lysate on small-molecule microarray, probe aHis, 635 nm (AID 1123); conditions: COS7 cell lysate, fluorescence, higher = more signal;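 note: z-score combines 667nm fluorescence intensity with signal-to-noise per printed compound spot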
[6] = compound binding in COS7 lysate, probe aLAP1, primary screen, cell lysate, small-molecule microarray (AID 1124); conditions: probe aLAP1, fluorescence, higher = more signal;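 note: lysate comes from COS7 cells expressing LAP1 and is applied at 0.3 µg/mL; score merges spot fluorescence near 667 nm with signal-to-noise over triplicate slides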
Sam68 (KHDRBS1) = assay: Sam68 small-molecule binders, primary screen, biochemical, small-molecule microarray, 635 nm fluorescence (AID 1125); conditions: small-molecule microarray binding, higher = more signal;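 note: score merges 667 nm channel intensity with signal to noise over triplicate slides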
[7] = test system: Chordin-like protein 2 (CHRDL2); assay: CHRDL2 small-molecule binders, primary screen, biochemical, small-molecule microarray, 635 nm fluorescence (AID 1126); conditions: small-molecule microarray binding, fluorescence 635 nm; higher = more signal;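 note: printed compound slides probed with Chrdl2 protein at 4 µg/mL for 1 h at 4 C; score merges 667 nm emission intensity with signal to noise over three replicate slides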
[8] = target: Concanavalin-A (Canavalia ensiformis) (UniProt P02866); assay: ConA small-molecule binders, primary screen, artefact control for SMM control protein annotation, biochemical, small-molecule microarray, Alexa647 label, 635 nm (AID 1127); conditions: ConA-A647 binding fluorescence, higher = more signal;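 note: z combines 667 nm emission intensity with signal-to-noise across three replicate slides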
[9] = anti-His antibody binders, primary screen, artefact control for SMM control protein annotation, biochemical, small-molecule microarray, 635 nm fluorescence (AID 1128); conditions: anti-His Alexa647 antibody binding, higher = more signal;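 note: score merges feature fluorescence with signal-to-noise for each printed compound spot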
[10] = test system: Human papillomavirus type 1a E7 protein (residues 1-88); assay: HPV1a E7 small-molecule binders, primary screen, biochemical, small-molecule microarray, residues 1-88, 635 nm (AID 1129); conditions: small-molecule microarray binding, fluorescence 635 nm; higher = more signal
[11] = target: Focal adhesion kinase 1 (Homo sapiens) (UniProt Q05397); assay: small-molecule microarray binders of FAK, primary screen, biochemical, 635/667 nm fluorescence, BSA, DTT (AID 1130); conditions: PTK2 binding, 635 nm fluorescence, higher = more signal;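 note: composite of spot emission at 667 nm and signal to noise over triplicate slides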
[12] = test system: Fibrinogen (Alexa647-labelled); assay: fibrinogen binders on compound microarrays, profiling panel, artefact control for SMM control-protein annotation, biochemical, small-molecule microarray, 635/667 nm fluorescence (AID 1131); conditions: fibrinogen-A647 binding fluorescence, higher = more signal;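 note: z-score merges 667 nm fluorescence with per-spot signal-to-noise over triplicate slides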
[13] = target: Follistatin (Homo sapiens) (UniProt P19883); assay: follistatin binders on small-molecule microarrays, primary screen, biochemical, small-molecule microarray, 635/667 nm fluorescence (AID 1132); conditions: FST binding, 635 nm fluorescence, higher = more signal
[14] = target: Fibroblast growth factor 2 (Homo sapiens) (UniProt P09038); assay: FGF2 binders on small-molecule microarrays, primary screen, biochemical, small-molecule microarray, 635/667 nm fluorescence (AID 1133); conditions: small-molecule microarray binding, FGF2, fluorescence 635/667; higher = more signal
[15] = mitochondrial membrane potential change in A549 cells, profiling panel, cell-based, JC-1 fluorescence, basal, 24 h, 100 nL (AID 1138); conditions: higher = more signal;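 note: A549 lung adenocarcinoma cells under basal conditions with no added stimulus; test concentration not given here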
Lefty1 = Lefty1 binders on small-molecule microarrays, primary screen, biochemical, small-molecule microarray, 635/667 nm fluorescence (AID 1139); conditions: small-molecule microarray binding, fluorescence 635/667; higher = more signal
[16] = test system: wheat germ agglutinin (Triticum aestivum), Alexa647-labelled; assay: wheat germ agglutinin binders on compound microarrays, profiling panel, artefact control for SMM control-protein annotation, biochemical, small-molecule microarray, 635/667 nm fluorescence (AID 1140); conditions: WGA-A647 binding, 635 nm fluorescence, higher = more signal;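 note: score merges 667 nm feature emission with signal to noise over triplicate slides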
[17] = target: Luciferin 4-monooxygenase (Photinus pyralis) (UniProt P08659); assay: firefly luciferase enzyme inhibitors, primary screen, biochemical, luminescence, purified enzyme, 2006 set (AID 1141); conditions: SteadyGlo luminescence, 30 min, higher = more signal, called active from +8 up or from −8 down;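 note: cell-free assay with purified firefly luciferase at 100 ng per well in PBS; test concentration not given here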
Sequence of Luciferin 4-monooxygenase (Photinus pyralis) (P08659 whole entry, looked up): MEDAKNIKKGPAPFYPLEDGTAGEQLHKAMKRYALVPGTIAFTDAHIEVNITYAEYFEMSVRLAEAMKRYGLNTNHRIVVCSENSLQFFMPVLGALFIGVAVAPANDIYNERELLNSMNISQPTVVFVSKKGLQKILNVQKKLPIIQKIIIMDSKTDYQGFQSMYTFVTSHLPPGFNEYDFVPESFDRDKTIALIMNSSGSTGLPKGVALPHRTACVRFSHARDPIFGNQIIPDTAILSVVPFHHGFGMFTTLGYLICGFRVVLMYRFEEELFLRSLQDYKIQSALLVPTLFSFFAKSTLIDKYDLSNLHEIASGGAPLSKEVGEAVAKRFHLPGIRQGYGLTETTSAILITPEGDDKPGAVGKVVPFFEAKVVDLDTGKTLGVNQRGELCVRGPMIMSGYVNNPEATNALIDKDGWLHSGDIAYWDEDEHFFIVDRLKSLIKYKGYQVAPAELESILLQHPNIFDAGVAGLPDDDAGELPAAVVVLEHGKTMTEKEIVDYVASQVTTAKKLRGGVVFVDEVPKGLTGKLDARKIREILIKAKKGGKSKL

Sequence of Concanavalin-A (Canavalia ensiformis) (P02866 whole entry, looked up): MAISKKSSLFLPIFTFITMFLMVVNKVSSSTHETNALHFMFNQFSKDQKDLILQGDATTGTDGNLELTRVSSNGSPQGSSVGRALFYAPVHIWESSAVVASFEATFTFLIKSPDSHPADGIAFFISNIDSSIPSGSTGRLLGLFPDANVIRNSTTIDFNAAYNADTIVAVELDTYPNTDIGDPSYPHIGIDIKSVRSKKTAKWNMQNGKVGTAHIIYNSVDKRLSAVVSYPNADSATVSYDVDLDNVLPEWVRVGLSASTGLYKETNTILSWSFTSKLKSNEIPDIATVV
Sequence of Focal adhesion kinase 1 (Homo sapiens) (Q05397 whole entry, looked up): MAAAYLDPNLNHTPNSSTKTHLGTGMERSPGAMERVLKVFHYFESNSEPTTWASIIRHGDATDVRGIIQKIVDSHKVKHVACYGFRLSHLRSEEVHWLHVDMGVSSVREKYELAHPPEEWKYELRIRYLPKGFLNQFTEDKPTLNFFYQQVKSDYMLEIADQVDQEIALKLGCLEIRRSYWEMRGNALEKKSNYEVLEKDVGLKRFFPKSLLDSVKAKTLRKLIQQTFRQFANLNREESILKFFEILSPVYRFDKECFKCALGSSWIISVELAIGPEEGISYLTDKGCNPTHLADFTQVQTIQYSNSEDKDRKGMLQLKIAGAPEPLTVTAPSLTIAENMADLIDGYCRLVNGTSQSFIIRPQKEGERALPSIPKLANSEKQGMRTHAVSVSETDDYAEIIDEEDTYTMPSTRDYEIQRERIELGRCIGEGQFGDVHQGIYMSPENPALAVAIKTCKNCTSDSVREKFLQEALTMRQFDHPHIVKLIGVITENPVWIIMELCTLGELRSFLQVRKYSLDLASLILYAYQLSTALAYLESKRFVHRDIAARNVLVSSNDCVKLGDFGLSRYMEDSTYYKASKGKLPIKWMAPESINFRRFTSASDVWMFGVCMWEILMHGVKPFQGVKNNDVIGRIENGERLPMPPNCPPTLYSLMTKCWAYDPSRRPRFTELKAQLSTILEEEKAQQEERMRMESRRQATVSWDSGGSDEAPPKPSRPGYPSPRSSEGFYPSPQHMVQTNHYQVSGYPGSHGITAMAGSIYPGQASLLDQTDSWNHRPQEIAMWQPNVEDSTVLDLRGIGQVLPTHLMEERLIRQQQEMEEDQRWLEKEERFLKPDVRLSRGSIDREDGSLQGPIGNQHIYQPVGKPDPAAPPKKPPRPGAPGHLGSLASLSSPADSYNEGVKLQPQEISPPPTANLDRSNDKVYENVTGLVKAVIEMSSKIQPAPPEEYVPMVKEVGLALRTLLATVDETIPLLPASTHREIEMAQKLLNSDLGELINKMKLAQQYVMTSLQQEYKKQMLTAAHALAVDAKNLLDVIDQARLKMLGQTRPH
Sequence of Follistatin (Homo sapiens) (P19883 whole entry, looked up): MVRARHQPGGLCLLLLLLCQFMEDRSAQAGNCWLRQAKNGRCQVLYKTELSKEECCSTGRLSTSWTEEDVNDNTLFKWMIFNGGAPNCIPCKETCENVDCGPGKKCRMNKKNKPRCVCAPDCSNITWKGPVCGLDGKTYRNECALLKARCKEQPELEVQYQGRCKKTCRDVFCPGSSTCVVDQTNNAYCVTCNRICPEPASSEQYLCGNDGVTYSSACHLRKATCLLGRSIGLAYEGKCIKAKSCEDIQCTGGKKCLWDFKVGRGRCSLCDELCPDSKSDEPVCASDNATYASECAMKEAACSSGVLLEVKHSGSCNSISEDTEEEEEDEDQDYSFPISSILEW
Sequence of Albumin (Bos taurus) (P02769 whole entry, looked up): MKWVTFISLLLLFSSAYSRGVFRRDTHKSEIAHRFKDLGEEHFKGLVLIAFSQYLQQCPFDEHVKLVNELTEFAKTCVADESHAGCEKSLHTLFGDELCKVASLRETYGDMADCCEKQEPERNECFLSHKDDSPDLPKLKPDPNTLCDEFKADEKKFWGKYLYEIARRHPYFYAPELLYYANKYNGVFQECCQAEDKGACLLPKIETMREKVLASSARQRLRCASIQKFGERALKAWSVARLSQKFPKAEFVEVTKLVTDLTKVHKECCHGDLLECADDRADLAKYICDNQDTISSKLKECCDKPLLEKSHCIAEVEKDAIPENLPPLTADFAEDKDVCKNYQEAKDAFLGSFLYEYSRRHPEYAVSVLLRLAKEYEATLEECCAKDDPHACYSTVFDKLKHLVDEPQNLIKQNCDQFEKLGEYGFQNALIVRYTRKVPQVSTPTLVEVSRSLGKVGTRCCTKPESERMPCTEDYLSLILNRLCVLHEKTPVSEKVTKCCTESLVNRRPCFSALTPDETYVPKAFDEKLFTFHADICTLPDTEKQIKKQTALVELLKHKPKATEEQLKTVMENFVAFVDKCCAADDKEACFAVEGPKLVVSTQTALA
Sequence of Fibroblast growth factor 2 (Homo sapiens) (P09038 whole entry, looked up): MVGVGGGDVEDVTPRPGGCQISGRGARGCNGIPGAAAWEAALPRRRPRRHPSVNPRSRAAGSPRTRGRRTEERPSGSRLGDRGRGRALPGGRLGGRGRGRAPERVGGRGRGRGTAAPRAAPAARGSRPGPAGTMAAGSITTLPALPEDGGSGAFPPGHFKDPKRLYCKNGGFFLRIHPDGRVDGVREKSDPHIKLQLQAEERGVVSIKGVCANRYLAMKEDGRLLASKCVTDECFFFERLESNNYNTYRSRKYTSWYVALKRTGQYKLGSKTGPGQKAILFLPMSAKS

Row | Structure (SMILES) | composite z-score (Albumin (Bos taurus)) | composite Z-score [1] | composite z-score [2] | composite z-score [3] | composite z-score [4] | composite z-score [5] | composite z-score [6] | composite z-score (Sam68 (KHDRBS1)) | composite z-score [7] | composite z-score [8] | composite z-score [9] | composite z-score [10] | composite z-score [11] | composite z-score [12] | composite z-score [13] | composite z-score [14] | z-score [15] | composite z-score (Lefty1) | composite z-score [16] | z-score [17]
1 | CO[C@H]1COC(=O)CC=C[C@H](C)[C@@H](OC)COC(=O)[C@@H](C)COC(=O)CC=C[C@@H]1C | -0.93 | 0.793 (inactive) | -0.0647 | -0.146 | -0.535 | -0.25 | -0.145 | -0.132 | 1.51 | -1.85 | -0.756 | -0.699 | -0.111 | -1.26 | 1.5 | 1.77 | 0.657 | 1.55 | -1.05 | -0.454 (inactive)
2 | C=CC1=C[C@H](O)[C@@H]2O[C@@H]2C12OCCCO2 | -0.728 | -0.174 (inactive) | -0.131 | -0.0878 | 0.0206 | -0.281 | -0.115 | 0.372 | 0.202 | 0.337 | 0.837 | 0.661 | 0.172 | 0.429 | -0.285 | 0.151 | -0.722 | 0.0863 | -0.159 | 0.571 (inactive)
3 | CO[C@H]1COC(=O)CCC[C@@H](C)[C@H](OC)COC(=O)[C@@H](C)NC(=O)CC=C[C@@H]1C | -0.46 | 0.667 (inactive) | -0.0647 | -0.134 | -0.716 | -1.8 | -0.126 | 0.186 | 1.45 | -0.456 | -0.132 | -1.12 | -0.154 | -0.737 | 1.12 | 1.17 | -0.716 | 1.42 | -0.878 | 0.624 (inactive)
4 | CC(C)C[C@H](NC(=O)CCC1CC(OC(=O)NCc2cccc3ccccc23)CC2(CCCC(COC(=O)NCc3ccccc3)O2)O1)C(=O)NCC(c1ccccc1)c1ccccc1 (stereo not given in full) | 0.163 | -0.0662 (inactive) | 0.0876 | -0.234 | 0.404 | 0.743 | 1.09 | 1.31 | 0.546 | 0.347 | 0.231 | 1.13 | 0.383 | 0.803 | 0.909 | 1.27 | 1.09 | 1.07 | 0.493 | 0.43 (inactive)
5 | O=C1[C@H]2[C@H]3[C@H](O)[C@H](O)CC(=NOC[C@@H](O)COCc4ccco4)[C@H]3CC[C@H]2C(=O)N1Cc1ccccc1 | -0.13 | 0.48 (inactive) | -0.119 | -0.192 | -0.154 | -0.867 | -0.343 | -0.333 | 0.836 | -0.242 | -0.267 | -0.429 | -0.326 | -1.55 | 0.691 | 0.633 | -0.287 | 0.496 | -0.438 | 0.737 (inactive)
6 | CCOC(=O)C1=NO[C@]2(C=C(Br)C3(OCCCO3)[C@H]3O[C@H]32)C1 | 0.653 | -0.455 (inactive) | -0.239 | -0.0907 | 0.114 | -0.263 | -0.157 | -0.638 | -0.31 | -0.586 | -0.765 | -0.57 | -0.428 | 0.185 | -0.599 | -0.285 | -0.242 | -0.168 | 0.513 | 0.163 (inactive)
7 | CCc1cc2c(nc1CC)CCN(CCC(C)=NO[C@H](C)c1cn([C@@H]3COC[C@H]3O)nn1)C2 | -0.559 | 0.577 (inactive) | -0.005 | -0.0554 | 0.202 | -0.394 | 0.111 | 0.325 | 0.61 | -0.178 | -0.0963 | -0.139 | -0.162 | 0.522 | 0.523 | 0.305 | 0.537 | 0.204 | 0.199 | 0.221 (inactive)
8 | COC(=O)CC=C[C@@H](C)[C@H](OCc1cccc(-c2ccccc2)c1)C1CCCCC1 | 0.0024 | 0.369 (inactive) | -0.195 | -0.109 | 0.942 | -0.159 | 0.0206 | -0.679 | 1.23 | 0.923 | -0.791 | -0.46 | -0.0125 | -0.14 | 0.768 | -0.226 | 0.237 | 0.0133 | 0.534 | -0.0245 (inactive)
9 | Cc1ccc(S(=O)(=O)N[C@H]2COC(=O)CC=C[C@@H](C)COC(=O)CC=C[C@@H]2C)cc1 | -1.17 | -0.821 (inactive) | -0.163 | -0.186 | -0.41 | -0.688 | -0.209 | 0.393 | 1.23 | -0.351 | -0.142 | -0.408 | 0.309 | -1.08 | 1.42 | 1.4 | 0.447 | 1.23 | -0.678 | -0.268 (inactive)
10 | COc1ccc(O[C@@H]2[C@H](O)CO[C@H]2C=Cc2ccccc2)cc1 | 0.529 | -0.176 (inactive) | -0.0647 | -0.0488 | -0.338 | 0.0177 | -0.798 | 0.116 | -0.28 | -0.283 | 0.326 | -0.437 | 0.051 | 0.173 | -0.117 | 0.117 | 1.66 | -0.208 | 0.0385 | -1.69 (inactive)
